Data as given in PubChem BioAssay (NCI).
This is part of a sample that, as a whole, favours compounds with a hit. Of some 79,000 tested, about 15% had one in any assay. Activity calls are given as the source filed them. Cut-off read from the data, not from the text of the source: active = growth inhibition above about 70%; inactive = the rest.

Key:
[1] = NCI Yeast Anticancer Drug Screen. Data for the rad52 strain (AID 147);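 note: 0% = growth of vehicle-treated control cultures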; details: S. cerevisiae rad52 mutant growth inhibition, active compounds read high
Procedure, shortened: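 Read-out: growth inhibition versus vehicle-treated controls. Cells were a DNA repair-deficient yeast strain treated with compounds.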

[2] = NCI Yeast Anticancer Drug Screen. Data for the wt1 strain (AID 149);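 note: 0% = growth of vehicle-treated wt1 cultures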; details: S. cerevisiae wt1 strain (SPY 50644) growth inhibition, active compounds read high
Procedure, shortened: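 Yeast wt1 strain exposed to compounds; growth inhibition measured relative to vehicle-treated controls.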

[3] = NCI Yeast Anticancer Drug Screen. Data for the rad50EPP+ strain (AID 151);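 note: 0% = growth of vehicle-treated control cultures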; details: S. cerevisiae rad50 mutant strain, active compounds read high
Procedure, shortened: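 Growth inhibition read against vehicle controls in rad50EPP+ yeast, a strain altered in DNA damage repair, after compound exposure.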

[4] = NCI Yeast Anticancer Drug Screen. Data for the mgt1 strain (AID 153); details: S. cerevisiae mgt1 mutant growth inhibition, active compounds read high
Procedure, shortened: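 mgt1 yeast grown with test compound; read-out is growth inhibition versus vehicle-treated cultures.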

[5] = NCI Yeast Anticancer Drug Screen. Data for the rad50 strain (AID 155);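 note: 0% = growth of vehicle-only cultures of the same strain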; details: S. cerevisiae rad50 strain growth inhibition, active compounds read high
Procedure, shortened: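 Yeast carrying a defined DNA repair defect were exposed to test compounds, and growth was compared with vehicle-treated controls to give percent inhibition.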

[6] = NCI Yeast Anticancer Drug Screen. Data for the mec2-1 strain (AID 157); details: S. cerevisiae mec2-1 strain, active compounds read high
Procedure, shortened: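 Yeast mec2-1 mutant treated with compound. Readout: growth inhibition vs vehicle controls.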

[7] = NCI Yeast Anticancer Drug Screen. Data for the sgs1 mgt1 strain (AID 161);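 note: 0% = growth of cultures given vehicle only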; details: S. cerevisiae sgs1 mgt1 strain, active compounds read high
Procedure, shortened: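 Mutant yeast exposed to compound; growth scored against vehicle-only wells.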

[8] = NCI Yeast Anticancer Drug Screen. Data for the CLN2oe strain (AID 163);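 note: 0% = growth of vehicle-only control cultures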; details: S. cerevisiae CLN2oe strain, active compounds read high
Procedure, shortened: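 Read-out: yeast growth inhibition, expressed relative to vehicle-only controls. The strain bears an engineered cell-cycle alteration.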

[9] = NCI Yeast Anticancer Drug Screen. Data for the cln2 rad14 strain (AID 165);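 note: 0% = growth equal to vehicle treated cultures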; details: S. cerevisiae cln2 rad14 strain, active compounds read high
Procedure, shortened: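 cln2 rad14 yeast strain; compound exposure; growth inhibition read vs vehicle controls.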

[10] = NCI Yeast Anticancer Drug Screen. Data for the bub3 strain (AID 167); details: S. cerevisiae bub3 mutant strain, active compounds read high
Procedure, shortened: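 Compounds were applied to a genetically altered yeast strain carrying a cell-cycle control defect. Growth inhibition was scored against vehicle-treated controls.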

[11] = NCI Yeast Anticancer Drug Screen. Data for the wt2 strain (AID 169);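 note: 0% = growth of vehicle-treated yeast cultures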; details: S. cerevisiae wt2 strain growth inhibition, active compounds read high
Procedure, shortened: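 Read-out: growth inhibition versus vehicle-treated control cultures after compound exposure of the yeast strain.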

[12] = NCI Yeast Anticancer Drug Screen. Data for the mlh1 strain (AID 171);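 note: 0% = growth of vehicle-treated control cultures of the same strain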; details: S. cerevisiae mlh1 strain growth inhibition, active compounds read high
Procedure, shortened: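 Read-out: growth inhibition versus vehicle controls. Strain: engineered yeast with a defined DNA repair or cell cycle defect, compound-treated.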

[13] = NCI Yeast Anticancer Drug Screen. Data for the sgs1 strain (AID 173);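 note: 0% = growth of vehicle-only control cultures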; details: S. cerevisiae sgs1 mutant, active compounds read high
Procedure, shortened: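 Read-out: yeast growth inhibition relative to vehicle controls, following compound exposure of a strain with a defined DNA repair/cell cycle alteration.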

[14] = NCI Yeast Anticancer Drug Screen. Data for the rad18 strain (AID 177); details: S. cerevisiae rad18 mutant growth inhibition, active compounds read high
Procedure, shortened: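 Readout: growth inhibition vs vehicle controls. Cells: genetically altered yeast strain, DNA repair defect.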

[15] = NCI Yeast Anticancer Drug Screen. Data for the rad14 strain (AID 159);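 note: 0% = growth of vehicle-treated control cultures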; details: S. cerevisiae rad14 strain growth inhibition, active compounds read high
Procedure, shortened: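 Yeast cells carrying a defined DNA-repair defect were exposed to compounds, and growth inhibition was calculated relative to vehicle-treated control cultures.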

[16] = NCI Yeast Anticancer Drug Screen. Data for the mlh1 rad18 strain (AID 175); details: S. cerevisiae mlh1 rad18 strain growth inhibition, active compounds read high
Procedure, shortened: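 Yeast w/ defined DNA-repair lesions; compound exposure; growth vs vehicle controls → % inhibition.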

[17] = at 5.0 µM (retest, dose inferred, filed as 0.5)
[18] = at 50.0 µM (retest, dose inferred, filed as 5.0)

Measured: growth inhibition

Fc1ccc(NC(=S)SCc2ccc3c(c2)OCO3)cc1F
active: [1]; at 11.0 µM 71% | [1]; at 33.0 µM 98% | [1]; at 100.0 µM 97% | [2]; at 33.0 µM 98% | [2]; at 100.0 µM 97% | [3]; at 11.0 µM 96% | [3]; at 33.0 µM 99% | [3]; at 100.0 µM 99% | [4]; at 33.0 µM 99% | [4]; at 100.0 µM 96% | [5]; at 33.0 µM 99% | [5]; [18] 97% | [5]; at 50.0 µM 92.2% | [5]; at 100.0 µM 98% | [6]; at 33.0 µM 99% | [6]; [18] 99% | [6]; at 50.0 µM 91.7% | [6]; at 100.0 µM 98% | [7]; [18] 99% | [7]; at 50.0 µM 92.5% | [8]; at 33.0 µM 99% | [8]; at 100.0 µM 98% | [9]; [18] 99% | [9]; at 50.0 µM 91.8% | [10]; at 33.0 µM 98% | [10]; [18] 99% | [10]; at 50.0 µM 91.8% | [10]; at 100.0 µM 98% | [11]; at 33.0 µM 99% | [11]; at 100.0 µM 94% | [12]; at 33.0 µM 99% | [12]; at 100.0 µM 96% | [13]; at 33.0 µM 99% | [13]; at 100.0 µM 96% | [14]; at 11.0 µM 73% | [14]; at 33.0 µM 100% | [14]; at 100.0 µM 98%
inactive: [1]; at 1.2 µM 15% | [1]; at 3.7 µM 9% | [2]; at 1.2 µM 6% | [2]; at 3.7 µM 6% | [2]; at 11.0 µM 66% | [3]; at 1.2 µM 0% | [3]; at 3.7 µM 27% | [4]; at 1.2 µM -3% | [4]; at 3.7 µM 12% | [4]; at 11.0 µM 61% | [5]; at 1.2 µM -9% | [5]; at 3.7 µM 22% | [5]; [17] 23% | [5]; at 11.0 µM 57% | [6]; at 1.2 µM -10% | [6]; at 3.7 µM 2% | [6]; [17] -7% | [6]; at 11.0 µM 49% | [7]; [17] 31% | [8]; at 1.2 µM 8% | [8]; at 3.7 µM 28% | [8]; at 11.0 µM 40% | [9]; [17] 21% | [10]; at 1.2 µM -19% | [10]; at 3.7 µM -11% | [10]; [17] 35% | [10]; at 11.0 µM 42% | [11]; at 1.2 µM -2% | [11]; at 3.7 µM 19% | [11]; at 11.0 µM 58% | [12]; at 1.2 µM -29% | [12]; at 3.7 µM -28% | [12]; at 11.0 µM 53% | [13]; at 1.2 µM -17% | [13]; at 3.7 µM -13% | [13]; at 11.0 µM 59% | [14]; at 1.2 µM 20% | [14]; at 3.7 µM 34%

O=C1C(=O)c2ccccc2C=C1[N+](=O)[O-]
inactive: [1]; at 1.2 µM 3% | [1]; at 3.7 µM 11% | [1]; at 11.0 µM 26% | [2]; at 1.2 µM 3% | [2]; at 3.7 µM 5% | [2]; at 11.0 µM 9% | [2]; at 33.0 µM 15% | [2]; at 100.0 µM 26% | [3]; at 1.2 µM -1% | [3]; at 3.7 µM -1% | [3]; at 11.0 µM 5% | [3]; at 33.0 µM 15% | [3]; at 100.0 µM 29% | [4]; at 1.2 µM 2% | [4]; at 3.7 µM 10% | [4]; at 11.0 µM 9% | [4]; at 33.0 µM 15% | [4]; at 100.0 µM 58% | [5]; at 1.2 µM 0% | [5]; at 3.7 µM 9% | [5]; [17] -12% | [5]; at 11.0 µM 12% | [5]; at 33.0 µM 36% | [5]; [18] 30% | [5]; at 50.0 µM 50.5% | [15]; at 1.2 µM 2% | [15]; at 3.7 µM 17% | [15]; at 11.0 µM 15% | [15]; at 33.0 µM 37% | [7]; [17] 14% | [8]; at 1.2 µM 2% | [8]; at 3.7 µM 3% | [8]; at 11.0 µM 9% | [8]; at 33.0 µM 17% | [8]; at 100.0 µM 23% | [9]; [17] -13% | [9]; [18] 14% | [9]; at 50.0 µM 16.8% | [10]; at 1.2 µM 0% | [10]; at 3.7 µM 3% | [10]; [17] -14% | [10]; at 11.0 µM 1% | [10]; at 33.0 µM 4% | [10]; [18] 8% | [10]; at 50.0 µM 8.85% | [10]; at 100.0 µM 49% | [11]; at 1.2 µM 2% | [11]; at 3.7 µM 6% | [11]; at 11.0 µM 11% | [11]; at 33.0 µM 28% | [12]; at 1.2 µM 1% | [12]; at 3.7 µM 1% | [12]; at 11.0 µM 3% | [12]; at 33.0 µM 22% | [13]; at 1.2 µM 4% | [13]; at 3.7 µM 11% | [13]; at 11.0 µM 30% | [13]; at 33.0 µM 65% | [16]; [17] 0% | [16]; [18] 64% | [16]; at 50.0 µM 68.8% | [14]; at 1.2 µM 22% | [14]; at 3.7 µM 54%
active: [1]; at 33.0 µM 70% | [1]; at 100.0 µM 91% | [5]; at 100.0 µM 82% | [15]; at 100.0 µM 86% | [7]; [18] 77% | [7]; at 50.0 µM 73.7% | [11]; at 100.0 µM 75% | [12]; at 100.0 µM 83% | [13]; at 100.0 µM 92% | [14]; at 11.0 µM 89% | [14]; at 33.0 µM 94% | [14]; at 100.0 µM 95%
